Molecular target: Neuropilin-1 (Homo sapiens) (UniProt O14786)
Assay: NRP-1 b1b2 CendR peptide binding inhibitors, dose response, biochemical, FP and AlphaScreen panel (AID 651650)
Conditions: NRP-1 b1b2 / RPARPAR peptide binding, FP or AlphaScreen; run 1, at 100 µM (top of the series)

Neuropilin-1 (Homo sapiens), sequence (O14786 whole entry, looked up): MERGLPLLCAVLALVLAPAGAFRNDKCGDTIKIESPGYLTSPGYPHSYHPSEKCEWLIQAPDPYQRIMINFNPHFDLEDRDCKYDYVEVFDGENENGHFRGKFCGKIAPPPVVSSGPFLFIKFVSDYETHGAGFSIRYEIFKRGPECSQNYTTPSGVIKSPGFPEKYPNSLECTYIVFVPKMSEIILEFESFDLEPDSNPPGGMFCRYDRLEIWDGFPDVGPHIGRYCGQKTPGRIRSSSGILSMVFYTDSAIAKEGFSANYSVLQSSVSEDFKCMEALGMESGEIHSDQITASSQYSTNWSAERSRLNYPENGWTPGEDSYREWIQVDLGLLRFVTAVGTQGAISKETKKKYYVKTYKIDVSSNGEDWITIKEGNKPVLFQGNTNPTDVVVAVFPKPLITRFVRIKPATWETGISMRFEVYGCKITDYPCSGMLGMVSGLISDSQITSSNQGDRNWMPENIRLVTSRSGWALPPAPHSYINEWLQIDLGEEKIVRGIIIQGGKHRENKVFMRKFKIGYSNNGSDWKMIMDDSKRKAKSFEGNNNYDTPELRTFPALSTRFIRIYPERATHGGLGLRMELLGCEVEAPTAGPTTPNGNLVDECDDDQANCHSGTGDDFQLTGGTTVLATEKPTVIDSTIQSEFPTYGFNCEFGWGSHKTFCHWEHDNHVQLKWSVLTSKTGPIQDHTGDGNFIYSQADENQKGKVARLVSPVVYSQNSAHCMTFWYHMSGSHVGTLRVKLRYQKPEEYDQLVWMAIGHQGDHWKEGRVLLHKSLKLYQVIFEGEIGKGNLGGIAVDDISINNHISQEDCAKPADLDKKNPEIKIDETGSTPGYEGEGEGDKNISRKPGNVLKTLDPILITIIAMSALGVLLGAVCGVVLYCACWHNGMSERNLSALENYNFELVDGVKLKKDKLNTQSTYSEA

## CCOC(=O)c1cnc(-c2ccccc2)nc1Oc1ccc(OC)cc1
  inhibition: 99.5%

## COc1ccccc1N1CCN(C(=O)C2c3ccccc3Oc3ccccc32)CC1
  inhibition: 38.7%

## O=C(CCn1c(=O)c2cccn2c2cccnc21)NCc1cccc(Cl)c1
  inhibition: 5.81%

## Nc1ncnc2[nH]c(=S)[nH]c12
  inhibition: -4.05%

## O=C(NCCCN1CCCC(O)C1)c1cc(COc2ccc(F)cc2F)on1 (centres undefined)
  inhibition: 50.2%

## Cc1[nH]n(-c2ccccc2)c(=S)c1C=Nc1cccc([N+](=O)[O-])c1
  inhibition: 14.4%

## CC(C(=O)N1CCN(c2ccc(Cl)cc2)CC1)c1ncc(C(F)(F)F)cc1Cl (centres undefined)
  inhibition: -2.5%

## CC(=O)/C(=N\Nc1ccc(Cl)cc1Cl)Sc1cccc2cccnc12
  inhibition: 24.8%

## COC(=O)c1ccccc1NC(=O)CSc1nc(C)cc(C)n1
  inhibition: 45.7%

## CCOC(=O)N1CCN(C(=O)Nc2ccc3nc(C)c(C)nc3c2)CC1
  inhibition: -6.06%

## CCOC(=O)C1(O)CC(C)=NN1C(=O)c1cccc(Br)c1 (centres undefined)
  inhibition: 35.1%

## C#CCOc1nc(C)cc(C)c1S(=O)(=O)c1ccccc1C
  inhibition: 25.9%

## CCc1ccccc1NC(=O)c1ccccc1N1C(=O)C2C3C=CC(C3)C2C1=O (centres undefined)
  inhibition: 21.3%

## CCOC(=O)C1CCN(S(=O)(=O)c2ccc3c(c2)CCN3C(=O)C2CCC2)CC1
  inhibition: 6.43%

## Nc1ccc(C#Cc2c(-c3ccsc3)oc3ccc(N4CCOCC4)cc23)cc1
  inhibition: 28.3%

## O=C(CSc1nnc(Cc2ccccc2)n1Cc1ccccc1)NCc1ccco1
  inhibition: 8.68%

## CC(=O)c1ccc(OCC(=O)Nc2nnc(C3CC3)s2)cc1
  inhibition: -27.1%

## CCOc1c2ccc(C(=O)NCCc3cccs3)cc2nn1CC
  inhibition: -5.4%

## COc1cc(C(=O)NCc2ccccc2)cc(Br)c1OC
  inhibition: -10%

## O=C(O)CCSc1nnc(COc2cccc3cccnc23)n1-c1ccccc1
  inhibition: 52.3%

## COc1ccc(-c2cc(C)no2)cc1S(=O)(=O)NCc1cccc(C)c1
  inhibition: 23.2%

## COC/C=C/C1=CC2=CC(=O)C(C)(OC(=O)c3cnc4ccccc4n3)C(=O)C2=CN1Cc1ccc(OC)cc1 (centres undefined)
  inhibition: 66.7%

## Cc1ccc(N(C(=O)c2ccc(CN3CCOCC3)o2)C(C(=O)NCCC(C)C)c2cccs2)c(C)c1 (centres undefined)
  inhibition: 16%

## CN1C(=O)c2oc3ccccc3c(=O)c2C1c1ccccn1 (centres undefined)
  inhibition: 82.2%

## Cc1ccccc1NC(=S)NC(=O)COc1ccccc1C
  inhibition: 98.2%

## COc1ccncc1-c1csc(C(O)c2ccccc2)n1 (centres undefined)
  inhibition: 3.78%

## CCOC(=O)c1c2ccc(OCC(=O)NN)cc2n2ccccc12
  inhibition: -1.02%

## COc1cc(OC)nc(NC(=O)COC(=O)c2cccc(Cl)c2)n1
  inhibition: 98.8%

## CSc1ncccc1C(=O)OCC(=O)NC1CCCCC1
  inhibition: 56.7%

## c1ccc(OCCCN2CCCC2)cc1
  inhibition: 53.9%

## Cc1c(CC(=O)O)c(=O)oc2cc(OCc3ccc(F)cc3Cl)ccc12
  inhibition: -12.1%

## CC(=O)NCCNc1nc(NC(C)C)nc2ccsc12
  inhibition: -4.88%

## O=C(CCCNC(=O)/C(=C\c1ccc(F)cc1)NC(=O)c1ccccc1)OCc1ccccc1
  inhibition: -33%

## Cn1cnc2cc(NC(=O)c3ccco3)ccc21
  inhibition: 77.5%

## CCOC(=O)/C=C/COc1ccccc1[N+](=O)[O-]
  inhibition: 29.2%

## CCOc1ccccc1C1CC(=O)NC2=C1C(=O)CC(C)(C)C2 (centres undefined)
  inhibition: 32%

## CCO[C@@H]1OC(C(=O)NCc2ccccc2)=C[C@H](c2ccc(Br)cc2)[C@H]1CCCO
  inhibition: 102%

## CCN(CC(=O)NCc1cccs1)S(=O)(=O)c1ccc(C(C)C)cc1
  inhibition: 1.66%

## C[C@@H](NC(=O)c1[nH]cnc1C(=O)Nc1cccc(Cl)c1)c1ccccc1
  inhibition: 54.3%

Reference: PubChem BioAssay AID651650 (Sanford-Burnham Center for Chemical Genomics, 2012)
